# Bioassay records from PubChem.
# TROY signal inh – blocks TROY-dependent signaling in reporter cells | inhibition, % at 10 µM | actives 0.98% (n = 360,000) | Q293 LMP1-TROYcd NF-kB luciferase reporter, 4 h;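 active = compounds whose plate-normalised and pattern-corrected inhibition of the luciferase reporter signal at the single screening dose is 50% or more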
# HSP90 inh – blocks HSP90-mediated luciferase refolding in reticulocyte lysate. actives 0.91% (n = 290,000). Rabbit reticulocyte lysate, luciferase refolding luminescence, 3 h. inhibition, % at 5.6 µM. AID 1789;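 active = inhibition above the screen-wide mean plus 3 SD, computed separately per campaign, cut at about 16% in these data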;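 note: 0% = DMSO wells and 100% = 60 µM geldanamycin wells; inhibitors lower the luminescence because luciferase stays unfolded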
# TRAIL sens C8 – caspase-8 TRAIL sensitization | actives 1% (n = 360,000) | AID 624354 | NB7+C8 cells + TRAIL, ATPlite viability luminescence | inhibition (viability loss, TRAIL sensitization), % at 10 µM;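 active = compounds causing at least 50% loss of cell viability in the single-dose screen, relative to plate controls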
# TWEAK-Fn14 inh – blocks TWEAK-Fn14 interaction in a reporter cell assay; actives 2% (n = 360,000); inhibition, % at 10 µM; TWEAK-stimulated Fn14 reporter cells, luciferase luminescence, 8 h; in the data active = inhibition above about 50%
# HIF-2a block – inhibitors of HIF-2a; 786-0 RCC cells HIF-2a reporter, luciferase luminescence, overnight; inhibition, % at 18.8 µM; actives 0.72% (n = 360,000);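 active = inhibition of the luminescence signal of 40% or more relative to plate controls, in a single-dose primary screen at 18.75 µM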
# aSyn UTR inh – 5' untranslated region of α-synuclein, MLPCN primary screen; alpha-synuclein 5'UTR reporter, inhibitor activity; inhibition, % (tested at 7.5 µM); actives 0.82% (n = 300,000); AID 1813; in the data active = inhibition above about 60%;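 note: H4 neuroglioblastoma cells stably carrying SNCA 5'UTR luciferase fusion; 0% = DMSO wells and 100% = positive control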
# An asterisk follows results filed as active; x = no result shown. Sampled rows, rich in hits. Any-hit rate of the full collection: about 3.9%.
SMILES,TROY signal inh,HSP90 inh,TRAIL sens C8,TWEAK-Fn14 inh,HIF-2a block,aSyn UTR inh
Cc1ccc(Cc2c(C3CCCCC3)nc3c4ccccc4ccn23)cc1,69*,x,8,60*,-65,x
C=CCOc1ccc(CN(C)CC(O)COc2ccc(CCC(C)=O)cc2)cc1 (stereo not drawn),6,-5,11,55*,6,7
Cc1ccc2nc(Cl)c(/C=N/NC(=O)[C@H]3C[C@@H]3c3ccccc3)cc2c1,11,-4,-1,-15,11,-16
COc1ccc2cc(/C=N/NC(=O)c3ccc(CN(c4cccc(Cl)c4Cl)S(C)(=O)=O)cc3)c(Cl)nc2c1,-16,-2,11,17,23,67*
CC(=O)NC(C)(c1ccccc1)c1nc(-c2cccc3cccnc23)cs1 (stereo not drawn),-12,x,-3,-39,2,x
CCN1CCN(c2c(C=O)c(Cl)nc3ccc(OC)cc23)CC1,26,-1,-2,56*,25,-5
O=C(NCc1ccccn1)c1ccccc1OCc1ccccc1Cl,1,x,9,-18,2,x
COc1cccc(-c2oc3c(c2C#CC2(N)CCCCC2)C(O)CCC3)c1 (stereo not drawn),-2,x,2,-4,-11,x
CCOc1ccc(Nc2nc3ccccc3n3cnnc23)cc1,-7,-4,13,87*,-57,13
CC1=NN(c2ccc(C)c(C)c2)C(=O)/C1=C\C=C\c1ccc([N+](=O)[O-])o1,33,3,79*,86*,-1,78*
CN(CCc1ccccc1)C(=O)c1ccc(NC(=O)Cc2ccc(NC(=O)C3CCN(C(=O)CCc4ccccc4)CC3)cc2)cc1,32,x,19,55*,-11,x
Cc1ccc2[nH]cc(/C=C/c3cc[n+](C)cc3)c2c1,7,3,7,4,8,65*
C[C@@H]1CN([C@@H](C)CO)C(=O)c2cc(NC(=O)Nc3ccccc3)ccc2O[C@H]1CN(C)C(=O)Nc1cccc2ccccc12,52*,x,-5,48,-2,x
COc1ccc(NC(=O)C(=O)Nc2cccc3cccnc23)cc1OC,-22,-6,17,105*,-114,-114
CCCCNC(=O)c1nc(C2CCN(S(=O)(=O)c3c(F)cccc3F)CC2)oc1-c1ccccc1,19,x,-6,31,8,x
Cc1ccc(-n2cc(C(=O)c3ccc(F)cc3)nn2)cc1Cl,41,8,14,53*,-80,-48
Cc1cccc(C)c1OCC(=O)Nn1c(C)nc2ccccc2c1=O,x,2,1,78*,22,16
CC(C)NC(=O)C1(C)CN(S(C)(=O)=O)CC(=O)N1CCOc1ccccc1 (stereo not drawn),x,x,-2,x,-9,x
CC(C)C(=O)Nc1ncc(Cc2ccccc2Cl)s1,-19,1,-1,26,-15,11
CCCCCCN(C(=O)CCl)c1ccccc1,-5,4,96*,32,18,-37
Cc1ccc(C)c(C(=O)CSc2nnnn2C(C)C)c1,-55,0,7,-16,-121,-65
O=C1C(Cl)=C(N2CCC(C(=O)O)CC2)C(=O)c2ccccc21,12,10,31,14,-7,17
Nc1ccc(S(=O)(=O)Nc2nccs2)cc1N=Nc1ccccc1[N+](=O)[O-],-19,x,4,-12,-56,x
NS(=O)(=O)c1ccc(CCNC(=O)c2ccc(C#CC3(O)CCCCC3)cc2)cc1,56*,0,3,27,-14,-21
O=C(CCN1C(=O)C2CCCCC2C1=O)Nc1nc2ccc(F)cc2s1 (stereo not drawn),73*,x,2,72*,-96,x
SMILES,TROY signal inh,HSP90 inh,TRAIL sens C8,TWEAK-Fn14 inh,HIF-2a block,aSyn UTR inh
CCOc1ccccc1NC(=S)N1CCCc2ccccc21,54*,0,10,53*,-12,18
COC(=O)[C@]12CCCCC=C1N(Cc1ccccc1)C(=O)[C@H](CC(=O)NCCCN1CCCC1=O)C2,0,x,-3,-5,-1,x
CS(=O)(=O)Nc1ccc(F)cc1,-6,x,-20,-15,6,x
CC(NCC(=O)Nc1cc(S(=O)(=O)N2CCOCC2)ccc1N1CCOCC1)c1ccco1 (stereo not drawn),2,x,2,-9,16,x
CCCn1c(SC(C)C(=O)NC2CC2)nnc1-c1ccncc1 (stereo not drawn),-15,x,5,11,10,x
O=C(CCCN1C(=O)/C(=C\c2cccc(Br)c2)SC1=S)Nc1cccnc1,11,6,-5,37,61*,-37
COc1ccc(C(=O)c2ccccc2)c2c(O)ccc(C(=O)c3ccccc3)c12,49,7,10,57*,32,3
NC(=O)c1cccc(-c2coc3c(C(=O)NC4CCCCC4)cccc23)c1,13,x,13,47,-76,x
c1ccc2sc(NN=C3CCCCCC3)nc2c1,76*,12,66*,76*,-39,5
CC(O)CNCCCCOc1ccc(OCc2ccccc2)cc1 (stereo not drawn),-25,-1,15,-13,-174,-93
CN(C(=O)c1ccc(NC(=O)Cc2cccc(NC(=O)C3CCCN(C(=O)C4CC4)C3)c2)cc1)C1CC1 (stereo not drawn),-24,x,39,6,-9,x
COc1ccc(/C=C(\CC(=O)O)c2nc3ccccc3o2)cc1,39,2,-8,46,-180,-109
COc1ccc2c(/C=C/c3cc[n+](C)cc3)c[nH]c2c1,12,1,4,31,12,7
COc1ccc(NC(=O)CSc2nnc(-c3cccs3)n2-c2ccccc2)cc1,-27,0,20,54*,9,-26
COc1ccc(/C=C2\SC(=S)N(CCC(=O)NCCc3ccc(O)cc3)C2=O)cc1,-21,0,-10,2,58*,17
O=C(Cn1c(-c2cncs2)nc2ccccc21)NCc1ccccc1,-4,16*,-6,29,23,14
CC(C)C[C@H]1COc2cc(N(C)CCO)ccc2S(=O)(=O)N1,-11,x,10,14,-7,x
CCC(=O)c1ccc(/C=C/c2nc3ccccc3n2C)o1,-57,9,51*,-32,-176,-17
O=C(CN(Cc1ccco1)Cc1ccco1)Nc1cc(S(=O)(=O)N2CCCCC2)ccc1Cl,28,x,18,30,8,x
Cc1ccc(C)c(OCC(=O)Nc2cccc(C(=O)O)c2)c1C,-29,1,-8,-19,-121,-110
CCCCn1nnnc1C1(C)CCC(=O)N1C1CC1 (stereo not drawn),7,x,-15,7,2,x
COCCNC(=O)c1cc(-c2ccc3c(c2)OCO3)on1,-23,5,40,29,-153,-48
Cn1c(N)c(C(=O)N2CCN(c3ccccc3)CC2)c(=O)n(C)c1=O,-7,x,1,-4,8,x
